# Experimental data reported in the supplement of paper PMC12669032.
# “And” between values parts separate entries of the source, which are not always exact repeats. Equal entries are not always repeated. Unmarked numbers belong to inactive results.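 The calls were made as follows: active = AUC reduced over 20% with Padj below 0.05 in at least 2 of 3 replicates; inactive = otherwise.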
# What was measured:
# Assay in all cases: growth AUC relative to DMSO control (median of replicates) (fraction); higher = more growth (less inhibition), active = hit call of the paper
# Conditions in all cases: 20 µM; 24 h
# [1] = tested on: Coprococcus comes
# How it was run: (§1)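 Three biological replicates, each grown on a separate day, were combined as a median for every value. In each, a gut bacterial monoculture in mGAM started at OD600 0.05 and grew anaerobically at 37 °C with 20 µM compound (1% DMSO), with OD600 read hourly over 24 h. Area under the growth curve was normalised against the plate median of solvent-only wells, or against row and column medians on the industrial chemical plate, after the minimum OD was set to 0.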
# [2] = tested on: Escherichia coli ED1a
# How it was run: as §1
# [3] = tested on: Escherichia coli IAI1
# How it was run: as §1
# [4] = tested on: Eubacterium rectale
# How it was run: as §1
# [5] = tested on: Fusobacterium nucleatum subsp. animalis
# How it was run: as §1
# [6] = tested on: Lactobacillus gasseri
# How it was run: as §1
# [7] = tested on: Lactobacillus paracasei
# How it was run: as §1
# [8] = tested on: Odoribacter splanchnicus
# How it was run: as §1
# [9] = tested on: Parabacteroides distasonis
# How it was run: as §1
# [10] = tested on: Parabacteroides merdae
# How it was run: as §1
# [11] = tested on: Roseburia intestinalis
# How it was run: as §1
# [12] = tested on: Streptococcus salivarius
# How it was run: as §1
Compound,growth AUC [1],growth AUC [2],growth AUC [3],growth AUC [4],growth AUC [5],growth AUC [6],growth AUC [7],growth AUC [8],growth AUC [9],growth AUC [10],growth AUC [11],growth AUC [12]
Nc1nc(N)nc(N)n1,0.978,0.991,1.02,0.944,1,1.01,1.05,0.119 (active),1.23,0.981,1.09,1.02
O=c1oc2ccccc2c(O)c1C1CC(c2ccc(-c3ccc(Br)cc3)cc2)Cc2ccccc21 (stereo not given),0.856,0.998,1,0.567 (active),0.96,0.652 (active),0.714 (active),0.99,0.126 (active),0.00968 (active),0.345 (active),0.393 (active)
CS(=O)(=O)c1ccc(C(=O)C2C(=O)CCCC2=O)c(Cl)c1COCC(F)(F)F,1.01,1.01,0.994,1.04,1.05,0.917,0.989,1.14,0.944,1.01,0.964,0.974
C#CCOS(=O)OC1CCCCC1Oc1ccc(C(C)(C)C)cc1 (mixture of isomers),1.02,1.03,0.968,1,1.05,0.928,0.987,0.946,0.964,0.933,0.956,1.03
CNC(=O)O/N=C(\C)SC,0.981,0.979,1.01,1.01,0.985,1.02,0.967,0.992,0.986,1,0.994,0.973
O=C1c2ccccc2C(=O)N1SC(Cl)(Cl)Cl,1.01,0.996,1.02,1.06,1.02,1.01,0.963,1.02,1.06,1.05,0.99,1.01
N#CCNC(=O)c1cnccc1C(F)(F)F,0.993,1.01,0.961,0.97,0.991,1.06,0.974,1.02,1.02,1.03,1,0.995
CC(=NC#N)N(C)Cc1ccc(Cl)nc1,1.06 and 0.993,0.994 and 1,0.982 and 1.08,0.908 and 0.994,0.987 and 0.952,0.985 and 1.03,1.03 and 0.987,1.04 and 1.02,1.02 and 1,1.04 and 0.98,0.956 and 1.02,1.05 and 1.06
CNC(=O)Oc1cccc2ccccc12,1.03,1.01,0.982,1.05,1.03,0.907,1.1,1.05,0.944,1,0.973,1.03
CCC1COC(Cn2cncn2)(c2ccc(Cl)cc2Cl)O1 (stereo not given),0.982,0.988,0.96,0.755,0.917,1.1,0.92,0.983,1,0.948,0.936,0.948
CO/N=C(/C(=O)OC)c1ccccc1COc1ccccc1C,0.996,0.955,0.993,0.939,1.02,1.01,0.881,0.92,0.944,0.927,0.97,0.97
Clc1cc(Cl)nc(-c2ccccc2)n1,1.02,1.01,0.997,1.06,1.08,0.883,1,1.02,0.991,0.965,0.956,0.99
Cc1ccc2nc3sc(=O)sc3nc2c1,0.964,0.969,0.948,1.02,1.04,0.915,0.954,1.14,0.924,0.954,0.892,0.983
CCCCN(CC)C(=O)SCCC,1.03,1.01,1.01,0.982,1.07,0.972,1.02,0.981,1.01,1.02,1.03,0.996
CC(Oc1ccc(Oc2ncc(C(F)(F)F)cc2Cl)cc1)C(=O)O (stereo not given),0.99,1.02,0.987,0.977,1.01,0.922,0.876,1.04,0.978,0.976,1.03,0.981
CCOc1cc(OP(=S)(OC)OC)nc(CC)n1,0.984,1,1.01,1.04,1.04,0.996,1.05,0.987,0.951,0.979,0.98,0.983
N#Cc1sc2c(=O)c3ccccc3c(=O)c=2sc1C#N,0.921,0.945,0.957,0.911,0.881,1.01,0.875,0.926,0.928,0.968,1,0.908
CNC(=O)Oc1ccc(N(C)C)c(C)c1,0.992,1,1.01,1.06,1.08,0.909,1,0.861,0.977,0.986,0.949,0.992
CCOc1ccc(C(C)(C)COCc2cccc(Oc3ccccc3)c2)cc1,1,0.991,0.982,1.06,0.972,0.918,1.04,1.07,0.987,0.992,0.975,0.983
CCNc1nc(Cl)nc(NC(C)(C)C)n1,0.995,0.977,1.01,1.07,0.975,0.947,1.03,1.01,0.992,0.979,0.955,0.986
CC1CNC(=S)N1 (stereo not given),1.03,1.01,1.06,1.06,1.05,0.989,1.06,1.02,0.983,1.02,1.02,1
COP(=S)(OC)Oc1ccc(Sc2ccc(OP(=S)(OC)OC)cc2)cc1,1.03,1.05,1.01,1.01,1.09,1.03,0.973,1.13,1.01,1.05,1.03,1.01
CC1(C)C(C=C(Cl)Cl)[C@@H]1C(=O)O[C@@H](C#N)c1ccc(F)c(Oc2ccccc2)c1 (stereo not given in full),0.984,0.956,1,1,0.878,0.823,0.99,1.01,1.03,0.991,0.916,1
COP(=O)(OC)OC(Br)C(Cl)(Cl)Br (stereo not given),0.976,0.991,1.02,0.915,0.973,1.02,1.01,0.937,1.06,1.01,1.01,0.956
Fc1ccc(Oc2ccnc3cc(Cl)cc(Cl)c23)cc1,0.969,0.977,0.97,0.845,0.921,0.984,0.672,1,0.966,0.876,1.02,0.956

Compound,growth AUC [1],growth AUC [2],growth AUC [3],growth AUC [4],growth AUC [5],growth AUC [6],growth AUC [7],growth AUC [8],growth AUC [9],growth AUC [10],growth AUC [11],growth AUC [12]
O=S1OC[C@@H]2[C@H](CO1)[C@]1(Cl)C(Cl)=C(Cl)[C@@]2(Cl)C1(Cl)Cl (stereo not given in full),0.959 and 0.955,0.995 and 0.982,0.985 and 1.03,1.07 and 0.951,0.927 and 0.887,0.974 and 0.906,1.05 and 1.01,0.949 and 0.879,0.98 and 0.937,0.977 and 0.917,0.954 and 0.949,0.954 and 0.864
O=C(O)c1nc(Cl)ccc1Cl,1.03,0.995,1.01,0.952,0.998,1.09,1.03,1.01,1.03,1.03,1.07,1.02
c1ccc(-c2ccccc2)cc1,0.991,1.03,1.01,1.09,1.1,0.94,0.749,0.945,1.04,0.998,1.02,0.993
ClC(Cl)=C(c1ccc(Cl)cc1)c1ccc(Cl)cc1,0.914,1,0.986,1.02,1.03,0.938,0.921,1.02,0.985,0.909,0.945,0.965
CC(C)N(C(=O)COc1nnc(C(F)(F)F)s1)c1ccc(F)cc1,0.988,1.03,1.01,1.1,1.05,1.04,1.02,1,0.937,0.986,1.01,0.949
CCCOc1nn(C(=O)[N-]S(=O)(=O)c2ccccc2C(=O)OC)c(=O)n1C.[Na+],0.988,0.994,1.02,1.08,1.12,0.968,0.977,1.1,1.02,0.999,0.992,0.981
COP(=S)(OC)Oc1ccc(SC)c(C)c1,1.02,0.997,0.987,0.878,1.08,1.01,1.02,1,0.915,0.953,1.03,0.965
O=CNC(N1CCN(C(NC=O)C(Cl)(Cl)Cl)CC1)C(Cl)(Cl)Cl (stereo not given),0.946,0.975,0.935,0.881,0.658 (active),0.873,1.06,1.01,0.914,0.948,0.934,0.982
O=C(O)c1c(Cl)ccc2cc(Cl)cnc12,1,1,0.969,0.942,1.02,1.07,0.934,0.988,0.986,0.987,0.978,1.05
COc1c(Cl)ccc(Cl)c1Cl,0.973,0.967,0.99,1.01,1.04,0.879,0.937,1,0.985,0.981,1.01,0.952
Cc1cc(Cl)ccc1N=CN(C)C.Cl,1.09,1,0.98,1.01,1.01,1.01,1.03,1,1.02,1.01,0.994,0.99
CCOP(=S)(OCC)Oc1cc(Cl)c(Br)cc1Cl,0.976,1.02,0.992,1.05,1.08,0.868,1,0.968,0.891,0.962,0.948,0.958
ClC1C(Cl)C(Cl)C(Cl)C(Cl)C1Cl (stereo not given),,0.985 and 1.04 and 1.03,1 and 1.02 and 1.01,1.02 and 0.946 and 1.01,,,,,,,1.03 and 1.04 and 0.953,
CCNc1nc(NC(C)C)nc(SC)n1,1.01,0.974,0.989,1,1.13,0.987,0.992,0.999,1.01,1.04,1.02,0.973
O.[Br-].[Br-].c1cc[n+]2c(c1)-c1cccc[n+]1CC2,0.988,1.03,0.95,1.21,0.996,1.11,1.01,0.937,0.781 (active),0.967,1.04,1.01
O=C(Nc1ccccc1)Nc1cnns1,0.971,0.91,0.884,1,0.955,0.925,1.09,0.938,0.94,0.955,0.918,0.891
N#Cc1cc(I)c(O)c(I)c1,1.02,0.891,0.764 (active),0.954,0.828,0.95,0.982,0.853,0.814,0.802,0.993,0.898
CN(C)NC(=O)CCC(=O)O,0.998,0.988,1.01,0.926,0.956,1.01,1.02,0.989,1.03,1.02,0.953,0.951
COC(=O)N(C(=O)N1CO[C@@]2(C(=O)OC)Cc3cc(Cl)ccc3C2=N1)c1ccc(OC(F)(F)F)cc1,0.857,0.946,0.939,1.09,0.92,0.654,0.896,0.994,0.808,0.901,0.907,0.873
CC(C)[C@H](C(=O)O[C@H](C#N)c1cccc(Oc2ccccc2)c1)c1ccc(Cl)cc1,0.973,0.962,0.959,0.934,0.954,0.901,1.01,1.09,0.923,1.01,0.913,0.948
C=CCN=C=S,1,1.01,0.979,0.974,1.06,1.05,0.991,1,0.996,1.03,0.986,0.994
O=[N+]([O-])c1cc(Cl)ccc1Cl,0.935,0.983,0.979,1.04,1.04,0.872,1.05,1.04,1.01,0.987,0.931,0.981
CN=C=S,1,1,1.01,0.972,0.977,0.962,1.04,1.06,1.08,1,0.997,0.994
O=C(O)C(F)(F)C(F)(F)C(F)(F)C(F)(F)C(F)(F)C(F)(F)F,1,0.998,1,1.01,0.955,1.03,1.01,1,1.08,1.03,1.03,1.02
